Sampled rows, rich in hits. Any-hit rate of the full collection: about 1.9%.
YjeE inh – inhibitors of E. coli YjeE (TsaE) | actives 0.05% (n = 71,000) | Potency, µM | P0AF67 | AID 605 | purified YjeE enzyme, qHTS inhibition assay
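Fluorescence polarization of a BODIPY Texas Red–ADP probe (2 uM) bound to purified YjeE (10 uM) was read after 15 min room-temperature incubation with compounds. Loss of polarization marks inhibitors; ADP serves as titrated control.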
DNA Pol III inh – inhibitors of bacterial DNA polymerase III holoenzyme | reconstituted DNA polymerase III holoenzyme replication, biochemical | Potency, µM (doses to about 57.1 µM), without a hit: top-dose activity change, negative = inhibition | actives 0.25% (n = 71,000) | AID 603; note: potency is the fitted concentration of half-maximal effect; % is set by controls: 0 for no effect and ±100 for the full control effect
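Reconstituted *E. coli* holoenzyme (0.35 nM Pol III, 1 nM beta, 154 nM SSB, 2 nM primase) was preincubated with compound for 15 min at RT. Synthesis on 1.4 nM ssM13Gori ran 35 min, then was stopped with PicoGreen/EDTA and read as dsDNA fluorescence.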
ALOX15 inhib – blocks human 15-lipoxygenase activity | P16050 | purified 15hLO-1, xylenol orange hydroperoxide absorbance | Potency, µM (series often up to 57.1 µM), for inactives: at the top dose activity change, negative = inhibition, hits mostly inhibitors | actives 1.4% (n = 74,000); note: potency is the fitted concentration of half-maximal effect; % is set by controls: 0 for no effect and ±100 for the full control effect; nearly all actives have a fitted effect of over 55% in size
Target sequence (P16050 whole entry, looked up): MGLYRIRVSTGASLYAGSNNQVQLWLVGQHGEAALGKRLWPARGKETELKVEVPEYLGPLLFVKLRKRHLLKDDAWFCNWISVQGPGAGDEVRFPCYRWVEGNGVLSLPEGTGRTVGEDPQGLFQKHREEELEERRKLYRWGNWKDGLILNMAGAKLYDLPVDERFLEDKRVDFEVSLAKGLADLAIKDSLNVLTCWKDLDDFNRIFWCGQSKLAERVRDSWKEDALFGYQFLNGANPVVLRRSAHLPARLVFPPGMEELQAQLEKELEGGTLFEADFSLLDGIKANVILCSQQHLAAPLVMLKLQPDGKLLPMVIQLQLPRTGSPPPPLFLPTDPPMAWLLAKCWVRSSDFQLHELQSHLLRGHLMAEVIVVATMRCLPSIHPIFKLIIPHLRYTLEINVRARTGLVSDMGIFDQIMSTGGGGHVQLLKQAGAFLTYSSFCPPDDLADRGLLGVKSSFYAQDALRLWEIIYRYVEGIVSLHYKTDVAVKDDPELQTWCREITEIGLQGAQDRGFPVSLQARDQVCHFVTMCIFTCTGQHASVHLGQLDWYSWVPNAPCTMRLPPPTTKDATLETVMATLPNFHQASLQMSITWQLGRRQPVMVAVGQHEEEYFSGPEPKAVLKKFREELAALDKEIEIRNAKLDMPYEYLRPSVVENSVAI
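Compounds were preincubated 15 min at room temperature with 40 nM purified human enzyme (25 mM Hepes pH 7.5, 0.01% Triton X-100); 50 uM arachidonic acid reacted 6 min. Fe-xylenol orange detection, 30 min, absorbance ratio 573/405 nm.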
Hsp90 Hop PPI – changes Hsp90-Hop TPR2A binding signal, up or down; Potency, µM (series often up to 57 µM), for inactives: top-dose activity change, negative = inhibition; AlphaScreen TPR2A-His6 binding biotin-Hsp90 C-terminal peptide; actives 0.44% (n = 71,000); active = well fitted curve in either direction with a large enough effect; inconclusive = small, poorly fitted or top-dose-only effect, or another doubt; note: potency is the fitted concentration of half-maximal effect; % is set by controls: 0 for no effect and ±100 for the full control effect
BRCT inh green – blocks human BRCA1 BRCT binding to phosphopeptide, green readout. P38398. BRCA1 BRCT-phosphopeptide binding, green fluorescence polarization. Potency, µM (highest dose often 76.9 µM), without a hit: at the top dose activity change, negative = inhibition, usual class: inhibitors. actives 0.05% (n = 75,000). AID 875;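 note: potency is the fitted concentration of half-maximal effect; plate controls were peptide without protein for full effect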
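Fluorescence polarization: His-tagged BRCT (~35 kDa BRCA1 C-terminus, 250 nM) bound to 100 nM fluorescein-labeled phosphorylated 10-aa BACH1 peptide, pH 7.3 phosphate buffer with DTT and Tween 20. Compounds incubated 12 min at room temperature; inhibition read as lowered polarization.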
BRCT PPI red – inhibitors of human BRCA1 BRCT-phosphoprotein interaction (red fluorophore). P38398. BRCT-phosphopeptide binding, red fluorescence polarization. Potency, µM (doses to about 76.9 µM), without a hit: top-dose activity change, negative = inhibition, usual class: inhibitors. actives 0.03% (n = 75,000). AID 892; note: % is set by controls: 0 for no effect and ±100 for the full control effect
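Rhodamine-labelled pBACH1 10-mer (100 nM) bound to BRCT domain (100 nM) at pH 7.3; compounds incubated 12 min room temperature, polarization read. Free peptide defines full inhibition; unlabelled decapeptide titrated as control.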
* marks the source's active call; other numbers are inactive results; [ ] = another dose, or the depositor's remark. Unless noted, calls come from the whole dose curve; as a rule, active = well fitted curve in the direction sought with a large enough effect; inconclusive = small, poorly fitted or top-dose-only effect, or another doubt; inactive = no such curve, though single readings can be large; an effect the other way counts as inactive or inconclusive.

What do the screens show for `Oc1ccc(N=Cc2ccc(O)c(O)c2)cc1`?
YjeE inh: inconclusive; DNA Pol III inh: -24.6%; ALOX15 inhib: 12.6µM*; Hsp90 Hop PPI: -28.9%; BRCT inh green: -2.2%; BRCT PPI red: -1.5%

How did CC(=O)Nc1ccc(N/C=C/C(=O)c2ccco2)cc1 do in these assays?
YjeE inh: inactive; DNA Pol III inh: -8.4%; ALOX15 inhib: -9.7%; Hsp90 Hop PPI: -6.1%; BRCT inh green: 2.7%; BRCT PPI red: -0.7%

How did COc1ccc(-n2nc3ccccc3n2)cc1 do in these assays?
YjeE inh: inactive; DNA Pol III inh: -1.8%; ALOX15 inhib: 3.5%; Hsp90 Hop PPI: 3.5%; BRCT inh green: 2.5%; BRCT PPI red: -0.1%

How did Cc1cccc(NC(=O)CN2C(=O)COc3ccc(Cl)cc32)c1 do in these assays?
YjeE inh: inactive; DNA Pol III inh: -7.0%; ALOX15 inhib: 5.01µM*; Hsp90 Hop PPI: inconclusive; BRCT inh green: -2.0%; BRCT PPI red: -0.8%

What do the screens show for `O=S(=O)(c1ccc2nc(-c3ccco3)c(-c3ccco3)nc2c1)N1CCOCC1`?
YjeE inh: inactive; DNA Pol III inh: inconclusive; ALOX15 inhib: 2.51µM*; Hsp90 Hop PPI: -22.9%; BRCT inh green: -4.4%; BRCT PPI red: -10.1%

Results for O=C(Nc1ccc(F)cc1)N(CCCN1CCOCC1)Cc1cc2cc3c(cc2[nH]c1=O)OCCO3 ?
YjeE inh: inactive; DNA Pol III inh: -1.3%; ALOX15 inhib: -9.5%; Hsp90 Hop PPI: -1.8%; BRCT inh green: 0.9%; BRCT PPI red: -0.5%

Results for C=CC(=O)OCCOCCOC(=O)C=C ?
YjeE inh: inactive; DNA Pol III inh: -3.7%; ALOX15 inhib: -2.5%; Hsp90 Hop PPI: 0.5%; BRCT inh green: -0.9%; BRCT PPI red: 0.3%

What do the screens show for `N#CC1=C2SCN(c3ccccc3)CN2C(=O)CC1c1c(Cl)cccc1Cl` (configuration not stated)?
YjeE inh: inactive; DNA Pol III inh: -5.2%; ALOX15 inhib: 3.16µM*; Hsp90 Hop PPI: 1.8%[2.3 µM]; BRCT inh green: -1.1%; BRCT PPI red: -1.1%

How did Cc1ccc(S(=O)(=O)Oc2ccc(N=Nc3ccc(-c4ccc(N=Nc5c(O)ccc6cc(S(=O)(=O)O)cc(S(=O)(=O)O)c56)c(C)c4)cc3C)cc2)cc1 do in these assays?
YjeE inh: inactive; DNA Pol III inh: 31.6µM*; ALOX15 inhib: inconclusive; Hsp90 Hop PPI: 0.0501µM*; BRCT inh green: 6.7%; BRCT PPI red: 2.6%

What do the screens show for `O=C1c2ccccc2C(=O)c2c1ccc(O)c2O`?
ALOX15 inhib: 10µM*; BRCT inh green: -6.5%; BRCT PPI red: -2.8%

What do the screens show for `Cc1sc2c(c1C)c(=O)n(-c1ccccc1)c1nnc(C)n21`?
ALOX15 inhib: 3.16µM*; BRCT inh green: -1.4%; BRCT PPI red: -0.2%

How did CC(C)OC(=O)c1cn(-c2ccccc2)nc1-c1ccco1 do in these assays?
YjeE inh: inactive; DNA Pol III inh: -13.0%; ALOX15 inhib: 20µM*; Hsp90 Hop PPI: 3.2%; BRCT inh green: 3.2%; BRCT PPI red: -0.7%

What do the screens show for `C=CC(C)(C)c1[nH]c2ccccc2c1C1=C(O)C(=O)C(c2c[nH]c3c(CC=C(C)C)cccc23)=C(O)C1=O`?
YjeE inh: 100µM*; DNA Pol III inh: 1.26µM*; ALOX15 inhib: inconclusive; Hsp90 Hop PPI: inconclusive; BRCT inh green: -5.9%; BRCT PPI red: -5.8%

What do the screens show for `O=C(Nc1ccc2nc(-c3cccs3)c(-c3cccs3)nc2c1)N1CCOCC1`?
YjeE inh: inactive; DNA Pol III inh: -0.4%; ALOX15 inhib: -17.3%; Hsp90 Hop PPI: 14.0%; BRCT inh green: 1.1%; BRCT PPI red: -0.4%

How did Cc1ccc(N[C@H](c2ccccc2)c2ccc3cccnc3c2O)cc1 do in these assays?
YjeE inh: inactive; DNA Pol III inh: -12.5%[11.4 µM]; ALOX15 inhib: 37.8%[11.4 µM]; Hsp90 Hop PPI: -20.1%[11 µM]; BRCT inh green: 2.2%[15.4 µM]; BRCT PPI red: -0.1%[15.4 µM]

How did C=CCn1c(SCC(=O)NCc2ccco2)nc2sc3c(c2c1=O)CCCCC3 do in these assays?
YjeE inh: inactive; DNA Pol III inh: -0.7%; ALOX15 inhib: 3.7%; Hsp90 Hop PPI: -1.7%; BRCT inh green: -1.0%; BRCT PPI red: -0.7%

What do the screens show for `Cc1nnc(SCC2=C(C(=O)O)N3C(=O)[C@@H](NC(=O)Cn4cnnn4)[C@@H]3SC2)s1`?
YjeE inh: inactive; DNA Pol III inh: -4.3%[25.6 µM]; ALOX15 inhib: -2.9%[25.6 µM]; Hsp90 Hop PPI: -0.6%[26 µM]; BRCT inh green: -2.7%[34.4 µM]; BRCT PPI red: 1.1%[34.4 µM]

Results for Clc1ccc([C@@H](c2ccccc2Cl)C(Cl)Cl)cc1 ?
YjeE inh: inactive; DNA Pol III inh: -1.1%; Hsp90 Hop PPI: inconclusive

What do the screens show for `O=C(Nc1ccc(N2CCOCC2)cc1)Nc1ccc2nc(-c3ccco3)c(-c3ccco3)nc2c1`?
YjeE inh: inactive; DNA Pol III inh: -5.8%; ALOX15 inhib: 3.98µM*; Hsp90 Hop PPI: inconclusive; BRCT inh green: -0.3%; BRCT PPI red: -0.4%

How did O=C(/C=C/Nc1ccc(F)c(Cl)c1)c1ccco1 do in these assays?
YjeE inh: inactive; DNA Pol III inh: -9.6%; ALOX15 inhib: 25.1µM*; Hsp90 Hop PPI: -10.4%; BRCT inh green: 3.0%; BRCT PPI red: 1.0%

What do the screens show for `O=C(c1ccc2nc(-c3ccco3)c(-c3ccco3)nc2c1)N1CCN(c2ccccc2)CC1`?
YjeE inh: inactive; DNA Pol III inh: 1.5%; ALOX15 inhib: 3.16µM*; Hsp90 Hop PPI: inconclusive; BRCT inh green: -12.0%; BRCT PPI red: -17.8%

How did Cc1cc(N)c2cc(NC(=O)Nc3ccc4nc(C)cc(N)c4c3)ccc2n1 do in these assays?
YjeE inh: inactive; DNA Pol III inh: 3.98µM*; ALOX15 inhib: 127.2%[11.4 µM]; Hsp90 Hop PPI: inconclusive; BRCT inh green: 9.5%[15.4 µM]; BRCT PPI red: 0.4%[15.4 µM]

Results for Cc1c(Cl)cccc1NC(=O)c1cc(-c2ccc(O)cc2)on1 ?
YjeE inh: inactive; DNA Pol III inh: 2.9%; ALOX15 inhib: -15.7%; Hsp90 Hop PPI: -4.8%; BRCT inh green: -1.2%; BRCT PPI red: 0.7%

Results for Clc1ccccc1C(Nc1cnccn1)Nc1cnccn1 ?
YjeE inh: inactive; DNA Pol III inh: -7.2%[11.4 µM]; ALOX15 inhib: -5.2%[11.4 µM]; Hsp90 Hop PPI: -0.7%[11 µM]; BRCT inh green: 0.1%[15.4 µM]; BRCT PPI red: -0.8%[15.4 µM]

Results for O=C1C=CC2=C3c4cc(O)c(O)cc4C[C@@]3(O)COC2=C1O ?
YjeE inh: inconclusive; DNA Pol III inh: 0.02µM*; Hsp90 Hop PPI: inconclusive

Results for CCC1=C/C(=C/N(C)c2ccccc2)C(=O)S1 ?
YjeE inh: inactive; DNA Pol III inh: -1.4%; ALOX15 inhib: 25.1µM*; Hsp90 Hop PPI: -15.0%; BRCT inh green: -6.2%; BRCT PPI red: -1.7%

High-throughput results deposited in PubChem BioAssay by National Center for Advancing Translational Sciences (NCATS).
